Assay outcomes from PubChem BioAssay.
Shown are actives, neighbours in structure and some others; about 3.5% of the full set was active somewhere.
FBW7 act = FBW7 E3 ligase activators, primary screen, biochemical, AlphaScreen, human | AlphaScreen FBW7–phospho-cyclin E peptide binding, activator screen | 0.13% of 650,000 active | normalized activity (activation), % at 26.1 µM | F-box/WD repeat-containing protein 7 (Homo sapiens), Q969H0; in the data active means normalized activity above about 1.9%;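 further: purified mutant Fbw7 with reduced substrate affinity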
Target sequence (Q969H0 whole entry, looked up): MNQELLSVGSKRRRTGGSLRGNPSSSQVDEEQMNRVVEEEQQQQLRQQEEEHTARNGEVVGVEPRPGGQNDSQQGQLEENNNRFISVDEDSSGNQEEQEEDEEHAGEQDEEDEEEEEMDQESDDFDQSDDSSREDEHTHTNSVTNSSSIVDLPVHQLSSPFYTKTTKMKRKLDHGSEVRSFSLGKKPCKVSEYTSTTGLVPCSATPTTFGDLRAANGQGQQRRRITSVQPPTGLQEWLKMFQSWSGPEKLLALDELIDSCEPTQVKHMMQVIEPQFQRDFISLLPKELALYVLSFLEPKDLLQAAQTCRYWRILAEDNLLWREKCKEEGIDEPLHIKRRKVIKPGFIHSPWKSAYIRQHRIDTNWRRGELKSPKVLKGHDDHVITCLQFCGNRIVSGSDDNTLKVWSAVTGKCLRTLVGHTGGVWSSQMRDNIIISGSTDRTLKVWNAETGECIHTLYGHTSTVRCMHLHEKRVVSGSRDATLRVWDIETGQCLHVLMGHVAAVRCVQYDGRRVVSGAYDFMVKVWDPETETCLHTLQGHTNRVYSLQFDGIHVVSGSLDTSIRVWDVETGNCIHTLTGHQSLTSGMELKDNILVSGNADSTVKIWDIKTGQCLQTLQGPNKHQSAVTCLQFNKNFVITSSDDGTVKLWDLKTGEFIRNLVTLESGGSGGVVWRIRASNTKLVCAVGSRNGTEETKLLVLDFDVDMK
MITF primary = MITF inhibitors, primary screen, biochemical, AlphaScreen, human; Microphthalmia-associated transcription factor (Homo sapiens), O75030; AlphaScreen MITF homodimerization, bead proximity signal; inhibition, % at 2.6 µM; 0.91% of 650,000 active; in the data active means inhibition above about 50%;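 further: 0% = vehicle wells with protein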
TEAD-YAP block = TEAD-YAP interaction inhibition, primary screen, TEAD-YAP interaction inhibitor project, luminescence, HEK-TIYL cells | inhibition, % at 9.12 µM | AID 1259422, 2018 | TEAD-Gal4/YAP UAS-luciferase luminescence | 1.4% of 640,000 active; in the data active means inhibition above about 32%;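 further: 0% = median of test compound wells and 100% = reference inhibitor wells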
GPR151 ag = activators of human GPR151, primary screen, cell-based, PathHunter beta-arrestin, luminescence. G-protein coupled receptor 151 (Homo sapiens), Q8TDV0. PathHunter beta-arrestin GPR151 cells. activation, % at 11.2 µM. 1% of 650,000 active. AID 1508602, 2020; in the data active means activation above about 4.9%;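 further: 0% = median of compound wells and 100% = cells with positive control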
MITF confirm = MITF inhibitors, retest of hits, confirmation, biochemical, AlphaScreen, triplicate | shares compounds with MITF primary | AlphaScreen MITF homodimerization, biotin/His-MITF beads | inhibition, % at 2.6 µM | 16% of 4,700 active;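 active means inhibition above a cutoff derived from the DMSO control wells, cut at about 28% in these data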;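 further: 0% = MITF dimer wells with DMSO only; inhibitors lower the bead chemiluminescence by keeping MITF from dimerizing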
AlphaScreen DR = AlphaScreen optical interference compounds, dose response, counter-screen, biochemical, HTS; shares compounds with MITF primary; AlphaScreen optical interference counterscreen, cell-free; IC50, µM; 6% of 480 active; call rule not given here
AlphaScreen intf2 = AlphaScreen optical interference compounds, counter-screen for MITF inhibitor project, biochemical, triplicate | shares compounds with MITF primary | 7.6% of 4,700 active | AID 1259376, 2018 | LysRS AlphaScreen counterscreen, signal interference | inhibition, % at 2.6 µM;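 active means inhibition above a cutoff derived from the DMSO control wells, cut at about 30% in these data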
Starred values were filed as active, the others as inactive; x = no result given.

SMILES	FBW7 act	MITF primary	TEAD-YAP block	GPR151 ag	MITF confirm	AlphaScreen intf2	others
COc1ccc(NC(=O)c2sc3nc4cc(C)ccc4cc3c2N)cc1OC	0.3	10.7	1.2	0.0	x	x
Brc1ccc(CN2CCN(Cc3ccco3)CC2)cc1	0.1	86.0*	-4.0	-0.7	9.2	19.9
COc1cccc(C(=O)N2CCN(Cc3cccc(Cl)c3)CC2)c1	0.2	51.8*	12.6	0.1	49.6*	18.2
COc1cc(CNC2CCN(Cc3ccccc3)CC2)cc(OC)c1	0.0	6.4	9.5	-0.4	x	x
CN(C)CC(=O)Nc1c2c(nc3c1CCC3)CCCC2	0.0	59.1*	-8.4	-1.0	-0.1	0.4
CCc1cc(OCCCN2CCN(CC)CC2)ccc1Cl	-0.2	67.3*	6.6	-0.3	16.4	16.2
COc1cccc(CN2CCSCC2)c1OC	-0.2	32.4	-5.6	0.2	x	x
COc1ccc(NC(=O)c2sc3nc4ccc(C)cc4cc3c2N)cc1OC	0.0	65.2*	-5.9	-0.2	7.0	21.3
Cn1c(Nc2nc(NCc3nc4ccccc4[nH]3)c3ncn(-c4ccsc4)c3n2)nc2ccccc21	0.1	11.6	22.5	0.2	x	x
COCCNCCOc1cccc(Cl)c1Cl	0.0	72.1*	2.1	0.5	12.7	16.4
CO[C@H]1O[C@@H]2O[C@@]3(C)CC[C@H]4[C@H](C)CC[C@@H]([C@H]1C)[C@@]24OO3	0.1	8.9	1.8	1.3	x	x
CN(C)CCC(=O)N1c2ccccc2Sc2ccc(Cl)cc21	0.3	4.8	-12.3	-1.1	x	x
CCC(Sc1nc2cc(OC)c(OC)cc2c(=O)n1CCc1ccc(Cl)cc1)C(=O)Nc1cccc(Cl)c1 (stereo unspecified)	0.0	-7.0	7.5	-0.2	x	x
COCC(=O)NCCNc1nc2c(c(=O)n(C)c(=O)n2C)n1Cc1cc(C)ccc1C	0.0	76.7*	6.5	-0.3	1.0	9.2
COc1cccc(CN2CCN(Cc3ccc(OC)c(OC)c3OC)CC2)c1OC	-0.1	76.7*	-2.4	0.2	11.0	13.9
Cc1cccc(Nc2nnc(SCC(=O)NC(C)(C)C)s2)c1C	0.2	10.9	4.5	0.0	x	x
COCCNCCOc1ccc(Cl)cc1C(C)(C)C	0.3	73.6*	13.4	0.6	-7.6	-5.9
COc1ccc(-c2ncnn2-c2sc3c(c2C#N)CCCCC3)cc1OC	-0.3	-10.4	-1.4	0.2	x	x
COc1cccc(CN2CCN(S(=O)(=O)c3ccccc3)CC2)c1OC	-0.1	-1.9	-4.3	0.0	x	x
CC(Nc1ncnc2ccccc12)C(=O)O (stereo unspecified)	0.1	7.5	8.6	1.2	x	x
CC1=C(C(=O)N2CCCC2)C2(CCCCCC2)OC1=O	0.1	-10.3	-5.9	-0.7	x	x
CCOC(=O)c1sc(N)c(C#N)c1COC(=O)CSc1nnc(-c2ccco2)o1	-0.1	5.8	-8.5	1.4	x	x
O=C(CSc1nc2[nH]ncc2c(=O)n1-c1ccccc1)Nc1ccc([N+](=O)[O-])cc1Cl	-0.1	-2.2	15.3	-0.6	x	x
O=C(Cc1ccccc1)N1CCC(N2CCN(c3ccccc3)CC2)CC1	0.1	55.1*	4.6	1.2	-1.8	3.4
O=C(c1cccc(Cl)c1)N1CCN(Cc2cccc(F)c2)CC1	0.0	67.0*	3.2	0.4	-3.8	6.0
SMILES	FBW7 act	MITF primary	TEAD-YAP block	GPR151 ag	MITF confirm	AlphaScreen intf2	others
COc1ccc(CN2CCN(S(C)(=O)=O)CC2)cc1	-0.1	57.2*	19.7	0.8	-2.1	-7.6
COc1cc(C2Nc3cccc4cccc(c34)N2)cc(I)c1O	-0.2	6.3	-5.5	-0.3	x	x
COc1ccc(CN2CCN(C(=O)c3cccc(F)c3)CC2)cc1OC	0.0	31.2	-1.0	0.1	x	x
O=C(NCCCN1CCCC1)c1ccccc1Cl	-0.1	55.4*	-2.5	-0.2	-0.5	1.3
CCc1cccc(OCC(=O)Nc2ccccc2C(=O)O)c1	1.1	8.9	-26.9	-1.3	x	x
Clc1ccc(COc2ccccc2CNn2cnnc2)cc1	-0.1	7.0	4.7	-0.2	x	x
O=C(CCc1ccccc1)OC1CCS(=O)(=O)C1 (stereo unspecified)	0.1	-9.1	0.8	-0.1	x	x
COc1ccc([N+](=O)[O-])cc1-c1[nH]c(-c2cc(OC)c(O)c(OC)c2)nc1-c1ccccc1	-0.1	-4.6	2.6	2.3	x	x
O=C(Nc1ccc(Cl)cc1)N1CCOc2ccccc21	0.1	2.1	-9.9	-1.3	x	x
COc1cc2[nH]c(=S)nc(Nc3ccncc3)c2cc1OC	0.0	0.4	8.3	-0.1	x	x
COC(=O)c1cc(NC(C)=O)c(Cl)c(NC(C)=O)c1	0.1	26.2	4.2	-1.3	x	x
N#Cc1ccc(C(=O)Nc2ccc(Br)cc2)c(F)c1	0.1	6.3	-50.9	0.8	x	x
Cc1nc(C)n(-c2ccc(Nc3cc(-n4cc(N(c5cccnc5)c5cccnc5)cn4)ccn3)cc2)n1	0.6	50.8*	-1.3	-1.4	52.2*	0.3	AlphaScreen DR=>6.48
COc1cccc(CN2CCN(C(=O)c3cccc(Cl)c3)CC2)c1	0.1	57.6*	-0.1	-0.3	11.4	15.0
COc1ccccc1CN1CCN(C(=O)c2ccncc2)CC1	-0.2	65.1*	1.0	-0.6	-9.0	-3.8
Cc1ccccc1CN1CCN(Cc2ccco2)CC1	-0.1	71.9*	-10.3	0.0	8.5	6.2
c1ccc(CN2CCN(CCOCCOc3ccccc3)CC2)cc1	0.3	82.6*	2.6	2.8	8.8	8.7
CCOc1cc(CN2CCN(Cc3ccc4c(c3)OCO4)CC2)ccc1O	-0.1	74.6*	-8.4	-0.5	14.3	13.3
CCc1ccc(NC(=O)Cn2c(=O)n(Cc3ccc(F)cc3)c(=O)c3cccnc32)cc1	-0.2	-2.7	-4.4	0.5	x	x
O=C(c1ccccc1)N1CCC(N2CCN(Cc3ccccc3)CC2)CC1	0.4	83.1*	10.8	-2.3	4.6	-2.0
CCOc1ccc(OCC)c(NC(=O)C2(S(=O)(=O)c3ccc(Cl)cc3)CC2)c1	0.1	-4.0	-0.9	-1.3	x	x
COc1cc(OC)c(OC)cc1CN1CCN(C2CCC(C)CC2)CC1 (stereo unspecified)	-0.3	72.1*	-3.1	-2.0	0.6	-1.4
COCc1cc(C)nc(SCC(=O)Nc2nc3ccccc3s2)c1C#N	0.3	4.1	-11.5	0.1	x	x
O=C(/C(Br)=C/NCCCn1ccnc1)C(F)(F)F	-0.2	64.8*	5.8	-0.4	39.9*	99.1*
